Assay outcomes from PubChem.
In the library only some 7.5% were active in any assay of this set; here they are far more common.
ELG1 genotox – induces genotoxicity in HEK293T cells with luciferase-tagged ELG1; HEK293T ELG1-luciferase reporter, luminescence, 16 h; Potency, µM (series often up to 46 µM), actives largely listed as activators; 1.3% of 330,000 active; AID 504466; note: nearly all actives have a fitted effect of over 60% in size
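Reporter readout depends on ELG1 protein level, which increases with genetic stress. After 16 hr compound exposure at 37 °C, luciferase activity was quantified using ONE-Glo.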
SMN2 splice up – increases expression of the SMN2 splice variant; HEK293 SMN2-luciferase splicing reporter, luminescence, 30-36 h; AID 1458; 2.8% of 210,000 active; Potency, µM (top dose mostly 46.1 µM), usual class: activators; note: nearly all actives have a fitted effect of over 55% in size
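HEK293 cells carry an SMN2 […]–luciferase reporter in which exon 7 inclusion puts luciferase in frame. Cells were plated 10-12 h before compound addition, then incubated 30-36 h at 37C. ONE-Glo luminescence was read; sodium butyrate at 4.5 mM final served as control.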
NPC1 promoter act – activators of NPC1 promoter; Huh7 NPC1 promoter luciferase reporter, 24 h; AID 485313; Potency, µM (series often up to 9.22 µM), usual class: activators; 2.4% of 320,000 active; note: nearly all actives have a fitted effect of over 60% in size
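Readout is luciferase luminescence, reflecting NPC1 promoter activation in stably transfected Huh7 cells after 24 h compound exposure at 37 °C in reduced-serum medium with 10% FBS.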
FLuc modulator – inhibits or activates purified firefly luciferase, miR-21 counter-screen; Potency, µM (top dose mostly 57.5 µM), usual class: inhibitors; AID 588342; 6.9% of 360,000 active; P08659; purified FLuc, Km substrates, luminescence inhibition; note: nearly all actives have a fitted effect of over 55% in size
Target sequence (P08659 whole entry, looked up): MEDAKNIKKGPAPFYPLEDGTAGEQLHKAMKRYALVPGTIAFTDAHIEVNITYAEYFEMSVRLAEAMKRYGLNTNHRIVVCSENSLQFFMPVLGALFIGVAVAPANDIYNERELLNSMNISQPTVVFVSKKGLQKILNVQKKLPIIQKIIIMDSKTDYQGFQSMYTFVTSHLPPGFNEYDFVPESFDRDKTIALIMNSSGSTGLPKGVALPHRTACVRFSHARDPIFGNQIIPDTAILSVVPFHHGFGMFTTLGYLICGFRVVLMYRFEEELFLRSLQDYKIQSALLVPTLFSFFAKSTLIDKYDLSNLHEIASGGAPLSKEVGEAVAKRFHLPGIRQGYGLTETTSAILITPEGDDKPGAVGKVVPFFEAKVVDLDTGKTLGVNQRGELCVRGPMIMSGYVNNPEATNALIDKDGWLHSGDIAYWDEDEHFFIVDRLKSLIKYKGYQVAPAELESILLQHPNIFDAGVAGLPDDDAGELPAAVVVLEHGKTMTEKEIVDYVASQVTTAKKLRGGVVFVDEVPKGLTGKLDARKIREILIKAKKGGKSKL
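Purified P. pyralis luciferase, 10 nM final, with Km-level 10 uM D-luciferin and 10 uM ATP in 50 mM Tris acetate pH 7.5, 10 mM Mg acetate, 0.01% Tween-20, 0.05% BSA; 6-point qHTS titration about 60 µM downward; luminescence read.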
Rab9 promoter act – activates the Rab9 promoter; Huh7 Rab9 promoter-luciferase reporter, luminescence, 24 h; Potency, µM (highest dose often 9.22 µM), most hits filed as activators; 2.8% of 320,000 active; note: nearly all actives have a fitted effect of over 60% in size
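Stable Rab9-luc Huh7, 1500 cells/well, 2 h settle; cmpd in DMSO, 24 h, 37 °C/5% CO2; luciferase reagent 10 min RT; luminescence.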
Large screens that a line does not name were inactive. Calls come from the whole dose curve; as a rule, active = well fitted curve in the direction sought with a large enough effect; inconclusive = small, poorly fitted or top-dose-only effect, or another doubt; inactive = no such curve, though single readings can be large; an effect the other way counts as inactive or inconclusive.

O=C(COC(=O)CCc1nc2ccccc2c(=O)[nH]1)Nc1ccccc1Cl	none (no result: SMN2 splice up)
Cc1ccc(NC(=O)C2CCN(C(=O)NC3CCCCC3)CC2)cc1	none
O=C(Nc1nnc(C2CCCCC2)s1)c1ccc(Br)s1	ELG1 genotox inconclusive, SMN2 splice up 3.16µM, NPC1 promoter act 0.501µM, FLuc modulator inconclusive, Rab9 promoter act 1.78µM
CN1c2ccccc2C(C)(C)C12CC(c1ccc(S(=O)(=O)N3CCCCC3)cc1)=NO2 (configuration not stated)	SMN2 splice up 1.12µM
NC(=O)NNC1=Nc2cccc3cccc1c23	none
CCC1CCCCN1CC(=O)N1CCCc2c1c(=O)oc1ccc(OCc3ccccc3)cc21 (configuration not stated)	none (no result: ELG1 genotox, NPC1 promoter act, Rab9 promoter act)
O=[N+]([O-])c1cc(Cl)ccc1-c1nc(-c2ccccc2)no1	ELG1 genotox inconclusive, NPC1 promoter act 3.55µM, FLuc modulator 1.2µM, Rab9 promoter act 3.16µM
Cn1c2ccccc2c2cc(/C=N/NC(=O)c3cc(O)cc(O)c3)ccc21	FLuc modulator 24µM, Rab9 promoter act inconclusive (no result: SMN2 splice up)
COc1ccc2nc(N3CCCC(C(=O)NCCCN4CCN(C)CC4)C3)sc2c1 (configuration not stated)	FLuc modulator 16.9µM
Cc1ncc(CO)c(CNc2ccc(-c3nc4ccccc4[nH]3)cc2)c1O	ELG1 genotox inconclusive, NPC1 promoter act 1µM, FLuc modulator 3.4µM, Rab9 promoter act 1.6µM (no result: SMN2 splice up)
COc1cccc(-c2cn3ncsc3n2)c1	FLuc modulator 15µM (no result: ELG1 genotox, NPC1 promoter act, Rab9 promoter act)
Cc1cc(C(=O)NCCc2ccccc2)ccc1[N+](=O)[O-]	ELG1 genotox inconclusive, SMN2 splice up 11.2µM, NPC1 promoter act 2.24µM, FLuc modulator 13.5µM, Rab9 promoter act 3.98µM
CCOC(=O)CSc1nc(=O)n2cc(C)ccc2n1	none
C/C=C/c1ccc(OCC(=O)Nc2ccc(C(N)=O)cc2)c(OC)c1	none
Cc1ccc(C2C(C(N)=S)=C(N)OC3=C2C(=O)CC(C)(C)C3)cc1 (configuration not stated)	none
CCCc1cc(=O)oc2cc(OCC(=O)N3CCOCC3)c(Cl)cc12	none (no result: SMN2 splice up)
CCOC(=O)CNS(=O)(=O)c1ccc(C)cc1	none
Clc1cccc(CSc2ccc(-c3cccnc3)nn2)c1	FLuc modulator inconclusive
O=C(Cn1ncc2c([nH]c3ccccc32)c1=O)NCC1CCN(Cc2ccccc2F)CC1	none (no result: SMN2 splice up)
COc1cccc(C(=O)OCC(=O)NCCNC(=O)COC(=O)c2cccc(OC)c2OC)c1OC	none (no result: SMN2 splice up)
CCCN(CCC)CC(O)Cn1cc(/C=C/C(=O)c2cccs2)c2ccccc21 (configuration not stated)	none
Cc1ccc(OCc2nc(-c3ccccc3)no2)c(C)c1	ELG1 genotox 3.16µM, SMN2 splice up 10µM, NPC1 promoter act 2.24µM, FLuc modulator 3.01µM, Rab9 promoter act 2.24µM
Cc1ccc(NC(=O)c2c(C)noc2C)cc1	none
COc1ccc(C2CC(=O)c3c([nH]c(C(=O)OCc4ccccc4)c3C)C2)cc1OC (configuration not stated)	none (no result: ELG1 genotox, NPC1 promoter act, Rab9 promoter act)
CCC(C)NC(=O)Cc1c(C)c2cc3c(cc2oc1=O)OC(C)(C)CC3 (configuration not stated)	NPC1 promoter act inconclusive, FLuc modulator inconclusive, Rab9 promoter act 4µM (no result: SMN2 splice up)
COc1ccccc1NC(=O)COC(=O)C12CC3CC(CC(Cl)(C3)C1)C2	FLuc modulator 15µM
O=C1NCCC/C1=N/Nc1ccc(F)cc1	ELG1 genotox inconclusive
Cn1cc(Cl)c(C(=O)Nc2nc3ccccc3s2)n1	ELG1 genotox 0.461µM, SMN2 splice up 1.78µM, NPC1 promoter act inconclusive, FLuc modulator 0.953µM, Rab9 promoter act inconclusive
Cc1c(NC(=O)/C=C/c2cn(-c3ccccc3)nc2-c2ccccc2)c(=O)n(-c2ccccc2)n1C	FLuc modulator 21µM
O=C(Nc1cccc(Cl)c1)Nc1ccccc1C(=O)NCc1ccco1	FLuc modulator 19µM
Cc1cc(C)nc(SCc2cc(=O)c(OC(=O)c3cc([N+](=O)[O-])ccc3Cl)co2)n1	none
COC(=O)N/N=C/c1cc(Cl)c(OCc2ccccc2F)c(OC)c1	none (no result: SMN2 splice up)
COc1ccc(C(=O)CCNc2ccc3c(c2)OCCO3)cc1	NPC1 promoter act inconclusive, FLuc modulator 13µM
Cc1ccc(C(=O)Cn2ncsc2=N)cc1	ELG1 genotox inconclusive
O=C(O)COc1ccc2occ(C(=O)c3ccccc3)c2c1	FLuc modulator inconclusive
Fc1ccc(-c2cnn3c(-c4cccs4)ccnc23)cc1	SMN2 splice up 3.2µM, NPC1 promoter act 4.5µM, FLuc modulator 0.76µM, Rab9 promoter act 4µM
